Data: PubChem BioAssay (NCATS)
Inconclusive results are not listed. A number with no mark means an inactive call. Calls come from the whole dose curve; as a rule, active = well fitted curve in the direction sought with a large enough effect; inconclusive = small, poorly fitted or top-dose-only effect, or another doubt; inactive = no such curve, though single readings can be large; an effect the other way counts as inactive or inconclusive.

molecular target: DNA repair nuclease/redox regulator APEX1 (Homo sapiens) (UniProt P27695); experiment: qHTS Validation Assay for Inhibitors of the Human Apurinic/apyrimidinic Endonuclease 1 (APE1) (AID 1705;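 note: TAMRA fluorescence gain over two minutes as APE1 cuts a quenched THF abasic duplex; % is set by controls: 0 for no effect and ±100 for the full control effect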); details: purified APE1 endonuclease activity, fluorescence, titration; series mostly up to 57.1 µM; activity change, negative = inhibition: at the top concentration
Sequence (P27695 whole entry, looked up): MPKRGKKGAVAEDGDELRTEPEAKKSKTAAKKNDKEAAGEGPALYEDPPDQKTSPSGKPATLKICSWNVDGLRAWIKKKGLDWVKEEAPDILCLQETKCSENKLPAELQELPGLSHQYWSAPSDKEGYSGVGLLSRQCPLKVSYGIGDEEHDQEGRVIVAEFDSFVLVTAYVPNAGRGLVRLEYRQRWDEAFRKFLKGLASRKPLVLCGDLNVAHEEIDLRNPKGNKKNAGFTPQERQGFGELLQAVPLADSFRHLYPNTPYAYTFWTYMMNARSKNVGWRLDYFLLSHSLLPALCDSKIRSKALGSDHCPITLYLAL
How it was run: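 Activity read as rising fluorescence (598 nm emission, 525 nm excitation) from incision of a TAMRA/BHQ-2 duplex carrying a THF abasic site (50 nM). Compound and enzyme sat 15 min at RT before substrate start; signal change between first and third 60-s reads.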

Compound | activity change, negative = inhibition [%]
CC12C(=O)OC(=O)C1(C)C1CCC2O1 (centres undefined) | -4.35
CCCN(CC1CC1)c1nc(C)nc(Nc2c(Cl)cc(Cl)cc2Cl)c1Cl | -3.98
O=C(O)CCCC[C@@H]1CCSS1 | -6.24
Oc1cc(O)cc(/C=C/c2ccc(O)c(O)c2)c1 | -15.2
C[C@@H](CN1CCC(Cc2ccccc2)CC1)[C@@H](O)c1ccc(O)cc1 | 2.2
NCCCS(=O)(=O)O | 3.49

test system: not listed separately; experiment: Counterscreen for APE1 Inhibitors: Fluorescent Dye Displacement Validation Assay (AID 1707); details: fluorescent dye displacement from DNA; series mostly up to 57.1 µM; activity change, negative = inhibition: at the top concentration;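 note: plate controls were ThO with dsDNA and no compound for no effect and ThO without dsDNA for full effect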
How it was run: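 Endpoint fluorescence read at 480 nm excitation / 540 nm emission; DNA-binding compounds lower signal by displacing 250 nM Thiazole Orange from 50 nM dsDNA containing a tetrahydrofuran abasic site, Tris-HCl pH7.5 buffer with NaCl and MgCl2.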

Compound | activity change, negative = inhibition [%]
S=C(S)OC1CC2CC1C1CCCC21 (centres undefined) | 3.47
N[C@@H](CC(=O)O)C(=O)O | 2.4
CC(C)(C=O)Cc1cc(C(C)(C)C)c(O)c(C(C)(C)C)c1 | -1.82
Oc1ccccc1O | 0.942
CCN1/C(=C/C(C)=O)Sc2ccc(OC)cc21 | -4.37
O=c1[nH]c2ccccc2n1CCCN1CCN(C(c2ccccc2)c2ccccc2)CC1 | -0.392
CCCCCCCCCCCCCCCCCC(=O)NCC(COP(=O)([O-])OCC[N+](C)(C)C)OCC (centres undefined) | -6.86
O=C1O/C(=C/Br)CCC1c1cccc2ccccc12 (centres undefined) | -2.24
O=C1C(SCCO)=C(SCCO)C(=O)c2ccccc21 | -4.93
O=c1[nH]c2cc(Cl)c(Cl)cc2[nH]c1=O | -1.73
COc1cc(OC)c(/C=C2/C(=O)Nc3ccccc32)c(OC)c1 | -6.67
CCCCCCCCCCCCCCCCCC(=O)OC(CC(=O)O)C[N+](C)(C)C (centres undefined) | -0.424
CC(C)NC[C@H](O)COc1cccc2[nH]ccc12 | 2.84
CCCCCCCCCCCCCCCC(=O)OC(CC(=O)O)C[N+](C)(C)C (centres undefined) | -5.48
O=C1NC(O)=NC1(c1ccccc1)c1ccccc1 | 6.28
O=C(c1cc(O)c(O)c([N+](=O)[O-])c1)c1ccccc1F | -0.547
COc1ccc(NC(=O)/C=C/c2ccc(Cl)cc2)cc1 | -3.41
CN1CCc2cccc3c2C1Cc1ccc(O)c(O)c1-3 (centres undefined) | -5.69
NC[C@@H]1O[C@H](C23CC4CC(CC(C4)C2)C3)Cc2c1ccc(O)c2O | 1.28
CC(C)(C)c1ccc(S(=O)(=O)/C=C/C#N)cc1 | -3.03
O=S(=O)(c1cccc2c(I)cccc12)N1CCCNCC1 | -1.49
CC12C(=O)OC(=O)C1(C)C1CCC2O1 (centres undefined) | -0.293
CCCN(CC1CC1)c1nc(C)nc(Nc2c(Cl)cc(Cl)cc2Cl)c1Cl | -1.63
O=C(O)CCCC[C@@H]1CCSS1 | 1.05
CCCCCCCCCCCCCCCCCCNC(=O)OCC(COP(=O)([O-])OCC[n+]1ccsc1)OC (centres undefined) | 0.0106
C[C@@H](CN1CCC(Cc2ccccc2)CC1)[C@@H](O)c1ccc(O)cc1 | -2.46
NCCCS(=O)(=O)O | 0.993
O=C(Nc1cccc(C(=O)Nc2ccc(S(=O)(=O)O)c3cc(S(=O)(=O)O)cc(S(=O)(=O)O)c23)c1)Nc1cccc(C(=O)Nc2ccc(S(=O)(=O)O)c3cc(S(=O)(=O)O)cc(S(=O)(=O)O)c23)c1 | -76.5
